Reference: PubChem BioAssay (EPA / NIEHS)
Calls of active or inactive are those of the source. The calls were made as follows: active = hit-call score of the fitted dose curve at least 0.9, where 1 is the maximum; inactive = score below 0.9.

read-out: not listed separately; assay: BSK_KF3CT_SRB: Viability Assessment in the BioMAP Diversity Plus: KF3CT Assay (AID 2283069); details: primary human keratinocytes with fibroblasts;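 also: total protein by sulforhodamine B staining as a cytotoxicity measure; read 24 h after compound addition; fitted for both signal gain and loss against DMSO baseline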
In short: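 Human keratinocyte and foreskin fibroblast co-culture exposed to chemical for 24 h. Total protein measured in parallel cultures by 0.1% sulforhodamine B staining after 10% TCA fixation, read at 560 nm; bidirectional fit relative to DMSO.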

Structure (SMILES) | outcome | AC50
CCO[Si](CCCNC(N)=O)(OCC)OCC | inactive | –
CCCCCCCCOc1ccc(C(=O)c2ccccc2)c(O)c1 | inactive | –
COc1cc(C(=O)NC2CCN(C)CC2)ccc1Nc1ncc2c(n1)N(C1CCCC1)CC(F)(F)C(=O)N2C | – | 30.8 µM (active)
c1ccc2ccccc2c1 | inactive | –
O=CCCCC=O | – | 34.1 µM (active)
Cc1ncc(CO)c(CO)c1O | inactive | –
CCCCCCCC[Si](OCC)(OCC)OCC | inactive | –
CC(O)CC(C)(C)O (stereo unspecified) | inactive | –
Clc1ccccc1C(c1ccccc1)(c1ccccc1)n1ccnc1 | – | 5.3 µM (active)
COc1cccc([C@H](O)C2CCN(CCc3ccc(F)cc3)CC2)c1OC | inactive | –
CCCCCCCCCCCC[N+](C)(C)C | – | 33.9 µM (active)
Clc1cc(Cl)c2c(c1)N=C1CCCCCN1C2 | inactive | –
CO[C@H]1/C=C/O[C@@]2(C)Oc3c(C)c(O)c4c(O)c(c(/C=N/N5CCN(C)CC5)c(O)c4c3C2=O)NC(=O)/C(C)=C\C=C\[C@H](C)[C@H](O)[C@@H](C)[C@@H](O)[C@@H](C)[C@H](OC(C)=O)[C@@H]1C | inactive | –
Oc1ccc2ccccc2c1 | inactive | –
CN(C)C(=O)C1(N2CCCCC2)CCN(CC[C@@]2(c3ccc(Cl)c(Cl)c3)CN(C(=O)c3ccccc3)CCO2)CC1 | – | 28.4 µM (active)
CCN(CC)C(=O)c1cc(S(=O)(=O)Cc2ccccc2)c(N2CCC(c3ccccc3)CC2)cc1N(CC)CCN(C)C | – | 28 µM (active)
OC12N=C(c3ccccc3)SC1Cc1cc(Cl)ccc12 (stereo unspecified) | inactive | –
Cc1c2ccccc2c(C)c2c1ccc1ccccc12 | inactive | –
Cc1cc(F)ccc1-c1cc(N2CC[C@@H](O)[C@H]2CO)ncc1N(C)C(=O)C(C)(C)c1cc(C(F)(F)F)cc(C(F)(F)F)c1 | – | 13.5 µM (active)

Structure (SMILES) | outcome | AC50
Cc1cc2c(cc1C(F)(F)F)N(C(=O)Nc1ccc(Oc3cccnc3C)nc1)CC2 | – | 26.4 µM (active)
CCCCCCCCOC(=O)c1cc(O)c(O)c(O)c1 | – | 15.3 µM (active)
O=c1c(-c2ccc(O)cc2)coc2cc(O)cc(O)c12 | inactive | –
O=C1CCC(C2CCCCC2)CC1 | inactive | –
Oc1ccccc1 | inactive | –
CC1(C)NC(=O)N(c2ccc([N+](=O)[O-])c(C(F)(F)F)c2)C1=O | inactive | –
CN(C)c1ccc(C(=C2C=CC(=[N+](C)C)C=C2)c2ccc(N(C)C)cc2)cc1 | – | 5.24 µM (active)
CC[C@@H]1C[C@H](N(Cc2cc(C(F)(F)F)cc(C(F)(F)F)c2)C(C)=O)c2cc(C(F)(F)F)ccc2N1C(=O)OC(C)C | inactive | –
CN(C[C@@H](CC[N+]12CCC(C3CCCCC3)(CC1)CC2)c1ccc(Cl)c(Cl)c1)C(=O)c1cc(C(F)(F)F)cc(C(F)(F)F)c1 | – | 6.58 µM (active)
CC/C(=C(/CC)c1ccc(O)cc1)c1ccc(O)cc1 | – | 25.3 µM (active)
Cc1cn([C@H]2C[C@H](N=[N+]=[N-])[C@@H](CO)O2)c(=O)[nH]c1=O | inactive | –
CCCCCCCCCCCCO | – | 32.8 µM (active)
O=C=NCCCCCCN=C=O | inactive | –
CN1C(=O)CC[C@H]1c1cccnc1 | inactive | –
O=C1O[C@H]([C@@H](O)CO)C(O)=C1O | inactive | –
CCN(Cc1cccc(S(=O)(=O)O)c1)c1ccc(C(=C2C=CC(=[N+](CC)Cc3cccc(S(=O)(=O)O)c3)C=C2)c2ccccc2S(=O)(=O)[O-])cc1 | inactive | –
CN1C(=O)N(c2ccccc2Br)Cc2cnc(Nc3ccc4c(c3)OCC(CO)O4)nc21 (stereo unspecified) | – | 16.2 µM (active)
CCN(Cc1cccnc1)C(=O)c1cccc(Cl)c1[C@]1(C)C(=O)N(Cc2ccc(OC)cc2OC)c2ccc(Cl)cc21 | inactive | –
CCCC(=O)OCCC(C)C | inactive | –

read-out: Interleukin-1 alpha (IL1a), IL1A (gene 3552); assay: BSK_KF3CT_IL1a: BioMAP Diversity Plus: KF3CT Assay for Interleukin-1 alpha (IL1a) Biomarker Activity (AID 2283070); details: primary human keratinocytes with fibroblasts; actives raise or lower the signal
In short: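 Primary human keratinocyte plus foreskin fibroblast co-culture, dosed and measured at 24 h in 96-well plates. IL-1a level quantified by ELISA; bidirectional fit relative to DMSO.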

Structure (SMILES) | outcome | AC50
CCO[Si](CCCNC(N)=O)(OCC)OCC | inactive | –
CCCCCCCCOc1ccc(C(=O)c2ccccc2)c(O)c1 | inactive | –
COc1cc(C(=O)NC2CCN(C)CC2)ccc1Nc1ncc2c(n1)N(C1CCCC1)CC(F)(F)C(=O)N2C | – | 7.74 µM (active)
c1ccc2ccccc2c1 | inactive | –
O=CCCCC=O | – | 31.2 µM (active)
Cc1ncc(CO)c(CO)c1O | inactive | –
CCCCCCCC[Si](OCC)(OCC)OCC | inactive | –
CC(O)CC(C)(C)O (stereo unspecified) | inactive | –
Clc1ccccc1C(c1ccccc1)(c1ccccc1)n1ccnc1 | – | 10.4 µM (active)
COc1cccc([C@H](O)C2CCN(CCc3ccc(F)cc3)CC2)c1OC | inactive | –
CCCCCCCCCCCC[N+](C)(C)C | – | 32.5 µM (active)
Clc1cc(Cl)c2c(c1)N=C1CCCCCN1C2 | inactive | –
CO[C@H]1/C=C/O[C@@]2(C)Oc3c(C)c(O)c4c(O)c(c(/C=N/N5CCN(C)CC5)c(O)c4c3C2=O)NC(=O)/C(C)=C\C=C\[C@H](C)[C@H](O)[C@@H](C)[C@@H](O)[C@@H](C)[C@H](OC(C)=O)[C@@H]1C | inactive | –
Oc1ccc2ccccc2c1 | inactive | –
CN(C)C(=O)C1(N2CCCCC2)CCN(CC[C@@]2(c3ccc(Cl)c(Cl)c3)CN(C(=O)c3ccccc3)CCO2)CC1 | – | 34.3 µM (active)
CCN(CC)C(=O)c1cc(S(=O)(=O)Cc2ccccc2)c(N2CCC(c3ccccc3)CC2)cc1N(CC)CCN(C)C | inactive | –
OC12N=C(c3ccccc3)SC1Cc1cc(Cl)ccc12 (stereo unspecified) | inactive | –
Cc1c2ccccc2c(C)c2c1ccc1ccccc12 | inactive | –
Cc1cc(F)ccc1-c1cc(N2CC[C@@H](O)[C@H]2CO)ncc1N(C)C(=O)C(C)(C)c1cc(C(F)(F)F)cc(C(F)(F)F)c1 | – | 15 µM (active)

Structure (SMILES) | outcome | AC50
Cc1cc2c(cc1C(F)(F)F)N(C(=O)Nc1ccc(Oc3cccnc3C)nc1)CC2 | – | 15.5 µM (active)
CCCCCCCCOC(=O)c1cc(O)c(O)c(O)c1 | – | 25.5 µM (active)
O=c1c(-c2ccc(O)cc2)coc2cc(O)cc(O)c12 | inactive | –
O=C1CCC(C2CCCCC2)CC1 | inactive | –
Oc1ccccc1 | inactive | –
CC1(C)NC(=O)N(c2ccc([N+](=O)[O-])c(C(F)(F)F)c2)C1=O | inactive | –
CN(C)c1ccc(C(=C2C=CC(=[N+](C)C)C=C2)c2ccc(N(C)C)cc2)cc1 | – | 2.54 µM (active)
CC[C@@H]1C[C@H](N(Cc2cc(C(F)(F)F)cc(C(F)(F)F)c2)C(C)=O)c2cc(C(F)(F)F)ccc2N1C(=O)OC(C)C | inactive | –
CN(C[C@@H](CC[N+]12CCC(C3CCCCC3)(CC1)CC2)c1ccc(Cl)c(Cl)c1)C(=O)c1cc(C(F)(F)F)cc(C(F)(F)F)c1 | – | 11.2 µM (active)
CC/C(=C(/CC)c1ccc(O)cc1)c1ccc(O)cc1 | – | 28 µM (active)
Cc1cn([C@H]2C[C@H](N=[N+]=[N-])[C@@H](CO)O2)c(=O)[nH]c1=O | inactive | –
CCCCCCCCCCCCO | – | 30.6 µM (active)
O=C=NCCCCCCN=C=O | inactive | –
CN1C(=O)CC[C@H]1c1cccnc1 | inactive | –
O=C1O[C@H]([C@@H](O)CO)C(O)=C1O | inactive | –
CCN(Cc1cccc(S(=O)(=O)O)c1)c1ccc(C(=C2C=CC(=[N+](CC)Cc3cccc(S(=O)(=O)O)c3)C=C2)c2ccccc2S(=O)(=O)[O-])cc1 | inactive | –
CN1C(=O)N(c2ccccc2Br)Cc2cnc(Nc3ccc4c(c3)OCC(CO)O4)nc21 (stereo unspecified) | – | 10.4 µM (active)
CCN(Cc1cccnc1)C(=O)c1cccc(Cl)c1[C@]1(C)C(=O)N(Cc2ccc(OC)cc2OC)c2ccc(Cl)cc21 | inactive | –
CCCC(=O)OCCC(C)C | inactive | –
